Counter-ions that a name gives are not always drawn.
Columns and labels:
Conditions in all cases: incubation time: 27 h, anaerobic, 37 °C;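 for the amine columns active = adjusted P below 0.05 in both replicates with a change the same way and a mean fold change under 0.8 or over 1.25; inactive = the rest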
[1] = system: Clostridium sporogenes DSM 1664; experiment: growth (OD595) fold change vs plate DMSO controls (fold change (ratio)); higher = more growth
Outline: (§1)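 Each value is the mean of 2 biological replicates, and fold changes above 1.5 were set to NA. The underlying readings were taken at 595 nm from shaken anaerobic mGAM cultures in 96-well plates after 27 h at 37 °C. They were blank-subtracted, corrected for compound background using 20 µM compound solutions in water, and converted to OD with a calibration factor of 5. Growth is the fold change relative to the median of the plate DMSO controls.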

[2] = system: Escherichia coli IAI1; experiment: as above
Outline: as §1

[3] = system: Klebsiella aerogenes DSM 30053; experiment: as above
Outline: as §1

[4] = system: Ruminococcus gnavus DSM 108212; experiment: as above
Outline: as §1

[5] = system: Klebsiella aerogenes DSM 30053; experiment: fold change of Histamine concentration vs plate DMSO controls (fold change (ratio)); higher = more amine produced, active = hit call of the paper (significant change in both replicates, either direction)
Outline: (§2)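 Each value is the fold change relative to DMSO-only wells on the same plate. Four gut bacterial strains were grown anaerobically in mGAM at 37 °C for 27 h in 80 µL wells, starting at OD 0.1 before a 1:1 dilution, with compounds at 20 µM final (sweeteners 50 µM). Whole cultures were extracted with cold acetonitrile/methanol containing 0.1% formic acid, centrifuged, and amines were quantified by LC–triple-quadrupole MS (dynamic MRM) against external calibration curves with within-batch drift correction. Values are means of 2 biological replicates.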

[6] = system: Clostridium sporogenes DSM 1664; experiment: fold change of Tryptamine concentration vs plate DMSO controls (fold change (ratio)); higher = more amine produced, active = hit call of the paper (significant change in both replicates, either direction)
Outline: as §2

[7] = system: Ruminococcus gnavus DSM 108212; experiment: as above
Outline: as §2

[8] = system: Escherichia coli IAI1; experiment: fold change of Putrescine concentration vs plate DMSO controls (fold change (ratio)); higher = more amine produced, active = hit call of the paper (significant change in both replicates, either direction)
Outline: as §2

[9] = system: Klebsiella aerogenes DSM 30053; experiment: as above
Outline: as §2

[10] = system: Escherichia coli IAI1; experiment: fold change of Cadaverine concentration vs plate DMSO controls (fold change (ratio)); higher = more amine produced, active = hit call of the paper (significant change in both replicates, either direction)
Outline: as §2

[11] = system: Klebsiella aerogenes DSM 30053; experiment: as above
Outline: as §2

[12] = system: Ruminococcus gnavus DSM 108212; experiment: fold change of 2-Phenylethylamine concentration vs plate DMSO controls (fold change (ratio)); higher = more amine produced, active = hit call of the paper (significant change in both replicates, either direction)
Outline: as §2

Structure (SMILES) | growth [1] | growth [2] | growth [3] | growth [4] | fold change of Histamine concentration [5] | fold change of Tryptamine concentration [6] | fold change of Tryptamine concentration [7] | fold change of Putrescine concentration [8] | fold change of Putrescine concentration [9] | fold change of Cadaverine concentration [10] | fold change of Cadaverine concentration [11] | fold change of 2-Phenylethylamine concentration [12]
Clc1ccc2c(c1)CCc1cccnc1C2=C1CCNCC1 [Desloratadine] (20 µM) | 0.922 | 0.981 | 0.992 | 0.972 | 1.07 (inactive) | 1.11 (inactive) | 0.962 (inactive) | 1 (inactive) | 1.01 (inactive) | 0.976 (inactive) | 0.987 (inactive) | 1.02 (inactive)
CO[C@H]1/C=C/O[C@@]2(C)Oc3c(C)c(O)c4c(O)c(c(/C=N/N5CCN(C)CC5)c(O)c4c3C2=O)NC(=O)/C(C)=C\C=C\[C@H](C)[C@H](O)[C@@H](C)[C@@H](O)[C@@H](C)[C@H](OC(C)=O)[C@@H]1C [Rifampicin] (20 µM) | 0.000637 | 0.224 | 0.627 | 0.187 | 0.732 (inactive) | 0.0227 (active) | 0.145 (active) | 0.718 (active) | 0.768 (inactive) | 1.14 (inactive) | 1.06 (inactive) | 0.131 (active)
c1ccc2c(c1)CCCC2C1=NCCN1 (centres undefined) [Tetrahydrozoline hydrochloride] (20 µM) | 0.99 | 0.997 | 1.01 | 0.897 | 0.99 (inactive) | 1.01 (inactive) | 0.993 (inactive) | 1.04 (inactive) | 0.992 (inactive) | 0.966 (inactive) | 1 (inactive) | 1.01 (inactive)
COC1=C(OC)C(=O)C(CCCCCCCCCCO)=C(C)C1=O [Idebenone] (20 µM) | 1.18 | 1 | 1.01 | 0.839 | 1.06 (inactive) | 1.02 (inactive) | 1.06 (inactive) | 0.947 (inactive) | 1.01 (inactive) | 1.05 (inactive) | 1.08 (inactive) | 1.17 (inactive)
CCc1cccc2c3c([nH]c12)C(CC)(CC(=O)O)OCC3 (centres undefined) [Etodolac] (20 µM) | 1.08 | 1.03 | 1.1 | 1.06 | 1.06 (inactive) | 0.981 (inactive) | 1.06 (inactive) | 0.968 (inactive) | 0.949 (inactive) | 0.975 (inactive) | 0.991 (inactive) | 1.12 (inactive)
O=C1Nc2ccccc2C1(c1ccc(O)cc1)c1ccc(O)cc1 [Oxyphenisatin] (20 µM) | 1.19 | 1.05 | 1 | 0.994 | 1.03 (inactive) | 0.982 (inactive) | 0.935 (inactive) | 1.04 (inactive) | 1 (inactive) | 1.01 (inactive) | 0.999 (inactive) | 0.89 (inactive)
OCC(CO)N[C@H]1C[C@](O)(CO)[C@@H](O)[C@H](O)[C@H]1O [Voglibose] (20 µM) | 1.03 | 1.05 | 1.03 | 1.17 | 1.02 (inactive) | 1.06 (inactive) | 1.06 (inactive) | 0.984 (inactive) | 0.99 (inactive) | 0.917 (inactive) | 1.01 (inactive) | 1.09 (inactive)
Cc1cc(C(C)(C)C)cc(C)c1CC1=NCCN1 [Xylometazoline hydrochloride] (20 µM) | 0.986 | 1.01 | 1.01 | 1.1 | 0.982 (inactive) | 1.01 (inactive) | 1.01 (inactive) | 0.986 (inactive) | 0.966 (inactive) | 0.968 (inactive) | 1 (inactive) | 0.998 (inactive)
CC(C)=CCC1C(=O)N(c2ccccc2)N(c2ccccc2)C1=O [Feprazone] (20 µM) | 1.07 | 0.999 | 1.01 | 1.04 | 0.971 (inactive) | 1.02 (inactive) | 1.01 (inactive) | 1.02 (inactive) | 1.02 (inactive) | 0.996 (inactive) | 1 (inactive) | 1.03 (inactive)
Cn1nnc2c(C(N)=O)ncn2c1=O [Temozolomide] (20 µM) | 1.09 | 0.982 | 0.992 | 1.23 | 0.956 (inactive) | 0.977 (inactive) | 1.02 (inactive) | 1 (inactive) | 0.989 (inactive) | 1.02 (inactive) | 0.998 (inactive) | 1.01 (inactive)
O=C(CCCN1CCC(O)(c2ccc(Br)cc2)CC1)c1ccc(F)cc1 [Bromperidol] (20 µM) | 0.952 | 0.965 | 0.953 | 0.813 | 1.02 (inactive) | 1.02 (inactive) | 0.916 (inactive) | 0.99 (inactive) | 1 (inactive) | 0.913 (inactive) | 0.998 (inactive) | 0.949 (inactive)
CN(C)C(=O)Nc1ccc(Cl)c(Cl)c1 (20 µM) | 1.05 | 1.02 | 0.938 | 1.08 | 1.01 (inactive) | 0.947 (inactive) | 0.962 (inactive) | 0.97 (inactive) | 0.976 (inactive) | 0.991 (inactive) | 0.99 (inactive) | 0.954 (inactive)
Nc1ccc(S(=O)(=O)Nc2ncccn2)cc1 [Sulfadiazine] (20 µM) | 0.978 | 0.939 | 1.06 | 0.958 | 0.966 (inactive) | 0.955 (inactive) | 0.997 (inactive) | 0.976 (inactive) | 1 (inactive) | 1.03 (inactive) | 1.01 (inactive) | 1.02 (inactive)
COc1ccc(CN(CCN(C)C)c2ccccn2)cc1 [Pyrilamine maleate] (20 µM) | 1.02 | 0.962 | 0.981 | 0.868 | 1.02 (inactive) | 1.02 (inactive) | 1.02 (inactive) | 0.811 (inactive) | 1.07 (inactive) | 1.57 (active) | 1.04 (inactive) | 0.963 (inactive)
CC(=O)OC(C)C[N+](C)(C)C (centres undefined) [Methacholine chloride] (20 µM) | 0.962 | 1.02 | 0.965 | 0.97 | 0.992 (inactive) | 1.01 (inactive) | 1.06 (inactive) | 1.09 (inactive) | 1 (inactive) | 0.985 (inactive) | 0.989 (inactive) | 1.08 (inactive)
O=C(O)CCc1nc(-c2ccccc2)c(-c2ccccc2)o1 [Oxaprozin] (20 µM) | 1.08 | 1.04 | 0.984 | 1.06 | 1.04 (inactive) | 1.03 (inactive) | 1.03 (inactive) | 1.01 (inactive) | 1 (inactive) | 0.96 (inactive) | 0.979 (inactive) | 1.1 (inactive)
C=C1/C(=C\C=C2/CCC[C@]3(C)[C@@H]([C@H](C)/C=C/[C@@H](O)C4CC4)CC[C@@H]23)C[C@@H](O)C[C@@H]1O [Calcipotriene] (20 µM) | 1.07 | 0.96 | 1.02 | 1.3 | 1.02 (inactive) | 0.952 (inactive) | 1.01 (inactive) | 1.01 (inactive) | 1.01 (inactive) | 0.969 (inactive) | 1 (inactive) | 0.981 (inactive)
CC1(C)S[C@@H]2[C@H](NC(=O)C(C(=O)O)c3ccccc3)C(=O)N2[C@H]1C(=O)O (some centres undefined) [Carbenicillin disodium salt] (20 µM) | 0 | 1.19 | 1.05 | 0.00334 | 1.02 (inactive) | 0.0162 (active) | 0.0824 (active) | 0.927 (inactive) | 0.986 (inactive) | 1.79 (active) | 1.05 (inactive) | 0.0579 (active)
CC#C[C@]1(O)CC[C@H]2[C@@H]3CCC4=CC(=O)CCC4=C3[C@@H](c3ccc(N(C)C)cc3)C[C@@]21C [Mifepristone] (20 µM) | 1.19 | 0.971 | 0.986 | 1.09 | 1.02 (inactive) | 0.911 (inactive) | 0.975 (inactive) | 1.01 (inactive) | 1.02 (inactive) | 1.01 (inactive) | 0.998 (inactive) | 0.902 (inactive)
C[C@H](N[C@@H](CCc1ccccc1)C(=O)O)C(=O)N1CCC[C@H]1C(=O)O [Enalaprilat dihydrate] (20 µM) | 0.89 | 0.971 | 0.996 | 1.16 | 1.04 (inactive) | 0.967 (inactive) | 1.04 (inactive) | 1 (inactive) | 1.01 (inactive) | 1.08 (inactive) | 0.991 (inactive) | 1.04 (inactive)
NC(=O)C(c1ccccc1)(c1ccccc1)[C@@H]1CCN(CCc2ccc3c(c2)CCO3)C1 [Darifenacin hydrobromide] (20 µM) | 1.04 | 0.975 | 1.02 | 0.96 | 0.873 (inactive) | 1.19 (inactive) | 1.1 (inactive) | 0.943 (inactive) | 1.05 (inactive) | 0.961 (inactive) | 1.15 (inactive) | 1.25 (inactive)
COc1ccc(OC)c(C(O)CNC(=O)CN)c1 (centres undefined) [Midodrine hydrochloride] (20 µM) | 1.08 | 1.03 | 1.09 | 0.949 | 1.05 (inactive) | 1.03 (inactive) | 1 (inactive) | 1.01 (inactive) | 1 (inactive) | 0.995 (inactive) | 0.995 (inactive) | 1 (inactive)

From the supplement of paper PMC12494721
